Assay results reported in ChEMBL document CHEMBL1961873, “Compounds: GSK PKIS; Assays: Nanosyn kinase panel” (2012).

How the values were obtained:
[1] = biological target: Mitogen-activated protein kinase kinase kinase kinase 4 (Homo sapiens) (UniProt O95819); conditions: at 1 µM;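 further: reported figure is an averaged inhibition value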
[2] = biological target: Dual specificity mitogen-activated protein kinase kinase 1 (Homo sapiens) (UniProt Q02750); conditions: at 0.1 µM
[3] = biological target: Dual specificity mitogen-activated protein kinase kinase 1 (Homo sapiens) (UniProt Q02750); conditions: at 1 µM
[4] = biological target: Misshapen-like kinase 1 (Homo sapiens) (UniProt Q8N4C8); conditions: at 0.1 µM
Misshapen-like kinase 1 (Homo sapiens), sequence (Q8N4C8 whole entry, looked up): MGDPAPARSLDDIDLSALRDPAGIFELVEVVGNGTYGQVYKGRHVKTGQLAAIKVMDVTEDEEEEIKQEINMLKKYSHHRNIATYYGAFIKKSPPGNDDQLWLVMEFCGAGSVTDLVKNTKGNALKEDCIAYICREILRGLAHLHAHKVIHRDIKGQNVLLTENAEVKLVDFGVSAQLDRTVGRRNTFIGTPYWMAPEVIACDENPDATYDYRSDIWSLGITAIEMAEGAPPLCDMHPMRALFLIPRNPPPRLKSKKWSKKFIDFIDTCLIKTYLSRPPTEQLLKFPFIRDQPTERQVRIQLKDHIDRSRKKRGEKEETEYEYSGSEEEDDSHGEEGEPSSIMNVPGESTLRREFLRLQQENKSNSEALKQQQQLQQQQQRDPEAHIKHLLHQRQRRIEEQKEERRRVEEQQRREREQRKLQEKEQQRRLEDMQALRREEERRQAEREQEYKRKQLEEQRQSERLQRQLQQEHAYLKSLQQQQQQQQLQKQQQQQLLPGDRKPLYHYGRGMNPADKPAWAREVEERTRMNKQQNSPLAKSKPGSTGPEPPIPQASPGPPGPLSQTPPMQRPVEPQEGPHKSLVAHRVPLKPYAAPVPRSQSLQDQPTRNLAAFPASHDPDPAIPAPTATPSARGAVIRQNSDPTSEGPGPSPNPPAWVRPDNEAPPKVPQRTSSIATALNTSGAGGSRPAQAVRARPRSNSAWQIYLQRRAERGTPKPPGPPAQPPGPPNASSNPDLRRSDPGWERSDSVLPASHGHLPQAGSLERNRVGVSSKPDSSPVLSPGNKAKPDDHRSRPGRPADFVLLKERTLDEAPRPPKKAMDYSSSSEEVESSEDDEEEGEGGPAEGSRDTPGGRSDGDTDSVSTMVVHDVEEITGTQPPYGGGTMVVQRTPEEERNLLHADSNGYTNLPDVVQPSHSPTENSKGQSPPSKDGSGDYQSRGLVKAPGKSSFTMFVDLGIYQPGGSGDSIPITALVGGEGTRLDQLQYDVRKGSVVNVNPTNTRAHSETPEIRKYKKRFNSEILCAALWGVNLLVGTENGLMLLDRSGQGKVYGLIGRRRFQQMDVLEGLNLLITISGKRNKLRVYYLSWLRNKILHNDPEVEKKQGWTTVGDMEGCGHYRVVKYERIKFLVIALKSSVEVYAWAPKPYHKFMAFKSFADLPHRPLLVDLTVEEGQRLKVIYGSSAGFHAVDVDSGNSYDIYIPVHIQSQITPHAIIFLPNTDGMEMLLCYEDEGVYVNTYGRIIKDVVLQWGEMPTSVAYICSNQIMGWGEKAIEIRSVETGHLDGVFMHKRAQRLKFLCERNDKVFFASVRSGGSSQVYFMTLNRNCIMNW

[5] = biological target: Misshapen-like kinase 1 (Homo sapiens) (UniProt Q8N4C8); conditions: at 1 µM
[6] = biological target: T1, Serine/threonine-protein kinase 4 (Homo sapiens) (UniProt Q13043); conditions: at 0.1 µM
T1 sequence (whole entry): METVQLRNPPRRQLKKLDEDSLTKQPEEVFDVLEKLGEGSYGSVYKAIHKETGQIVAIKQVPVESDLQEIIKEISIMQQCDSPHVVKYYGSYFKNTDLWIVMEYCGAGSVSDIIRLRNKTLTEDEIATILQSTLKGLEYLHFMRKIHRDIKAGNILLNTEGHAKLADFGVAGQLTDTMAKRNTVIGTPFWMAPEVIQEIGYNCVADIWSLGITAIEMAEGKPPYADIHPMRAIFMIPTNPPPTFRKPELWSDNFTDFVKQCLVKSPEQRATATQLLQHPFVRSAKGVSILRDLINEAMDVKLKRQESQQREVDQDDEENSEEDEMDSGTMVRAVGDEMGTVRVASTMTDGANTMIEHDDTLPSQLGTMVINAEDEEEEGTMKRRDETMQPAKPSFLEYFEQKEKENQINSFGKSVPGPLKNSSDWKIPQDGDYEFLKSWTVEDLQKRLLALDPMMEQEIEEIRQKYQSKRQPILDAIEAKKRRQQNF

[7] = biological target: T1, Serine/threonine-protein kinase 4 (Homo sapiens); conditions: at 1 µM
[8] = biological target: T2, Serine/threonine-protein kinase 3 (Homo sapiens) (UniProt Q13188); conditions: at 0.1 µM
T2 sequence (whole entry): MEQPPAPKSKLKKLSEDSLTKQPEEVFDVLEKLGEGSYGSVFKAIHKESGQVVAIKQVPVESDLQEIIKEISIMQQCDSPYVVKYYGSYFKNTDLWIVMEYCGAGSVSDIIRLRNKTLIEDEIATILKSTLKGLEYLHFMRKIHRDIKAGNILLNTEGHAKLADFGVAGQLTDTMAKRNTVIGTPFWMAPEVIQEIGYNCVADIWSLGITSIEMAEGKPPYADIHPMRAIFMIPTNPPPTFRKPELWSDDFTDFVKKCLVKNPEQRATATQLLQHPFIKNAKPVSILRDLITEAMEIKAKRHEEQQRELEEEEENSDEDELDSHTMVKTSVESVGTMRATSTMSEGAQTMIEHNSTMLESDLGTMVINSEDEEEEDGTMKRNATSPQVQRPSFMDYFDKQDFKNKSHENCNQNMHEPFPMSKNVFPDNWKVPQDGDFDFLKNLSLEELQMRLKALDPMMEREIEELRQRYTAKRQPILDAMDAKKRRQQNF

[9] = biological target: T2, Serine/threonine-protein kinase 3 (Homo sapiens); conditions: at 1 µM
[10] = biological target: Serine/threonine-protein kinase 26 (Homo sapiens) (UniProt Q9P289); conditions: at 0.1 µM
Serine/threonine-protein kinase 26 (Homo sapiens), sequence (Q9P289 2-416 limits assumed): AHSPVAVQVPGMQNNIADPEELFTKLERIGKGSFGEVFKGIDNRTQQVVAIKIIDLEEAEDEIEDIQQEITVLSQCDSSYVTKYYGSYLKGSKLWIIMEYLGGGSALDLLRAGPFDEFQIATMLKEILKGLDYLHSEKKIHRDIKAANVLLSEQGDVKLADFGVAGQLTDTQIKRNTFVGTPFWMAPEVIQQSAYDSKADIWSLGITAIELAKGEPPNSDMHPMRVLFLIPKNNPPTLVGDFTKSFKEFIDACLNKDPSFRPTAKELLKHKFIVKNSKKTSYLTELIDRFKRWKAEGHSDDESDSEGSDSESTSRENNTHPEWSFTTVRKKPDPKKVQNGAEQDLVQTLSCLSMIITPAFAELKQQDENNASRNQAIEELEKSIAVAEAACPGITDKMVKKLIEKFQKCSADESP

[11] = biological target: Serine/threonine-protein kinase 26 (Homo sapiens) (UniProt Q9P289); conditions: at 1 µM
[12] = biological target: Serine/threonine-protein kinase PAK 1 (Homo sapiens) (UniProt Q13153); conditions: at 0.1 µM
Serine/threonine-protein kinase PAK 1 (Homo sapiens), sequence (Q13153 whole entry): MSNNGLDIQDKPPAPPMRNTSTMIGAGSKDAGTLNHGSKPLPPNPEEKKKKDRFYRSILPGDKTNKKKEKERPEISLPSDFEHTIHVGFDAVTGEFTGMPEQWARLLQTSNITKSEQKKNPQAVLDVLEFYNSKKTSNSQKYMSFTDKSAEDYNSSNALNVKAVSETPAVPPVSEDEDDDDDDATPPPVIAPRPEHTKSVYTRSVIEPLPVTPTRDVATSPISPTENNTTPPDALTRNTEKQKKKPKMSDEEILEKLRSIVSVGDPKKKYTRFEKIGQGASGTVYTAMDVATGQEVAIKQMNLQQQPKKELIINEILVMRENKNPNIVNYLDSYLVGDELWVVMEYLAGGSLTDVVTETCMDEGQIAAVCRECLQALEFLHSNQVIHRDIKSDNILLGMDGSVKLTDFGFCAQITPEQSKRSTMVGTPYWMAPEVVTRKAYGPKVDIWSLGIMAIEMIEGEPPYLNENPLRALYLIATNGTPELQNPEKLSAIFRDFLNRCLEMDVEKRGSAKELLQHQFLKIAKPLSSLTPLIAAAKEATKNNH

[13] = biological target: Serine/threonine-protein kinase PAK 1 (Homo sapiens) (UniProt Q13153); conditions: at 1 µM
[14] = biological target: Serine/threonine-protein kinase PAK 2 (Homo sapiens) (UniProt Q13177); conditions: at 0.1 µM
Serine/threonine-protein kinase PAK 2 (Homo sapiens), sequence (Q13177 whole entry): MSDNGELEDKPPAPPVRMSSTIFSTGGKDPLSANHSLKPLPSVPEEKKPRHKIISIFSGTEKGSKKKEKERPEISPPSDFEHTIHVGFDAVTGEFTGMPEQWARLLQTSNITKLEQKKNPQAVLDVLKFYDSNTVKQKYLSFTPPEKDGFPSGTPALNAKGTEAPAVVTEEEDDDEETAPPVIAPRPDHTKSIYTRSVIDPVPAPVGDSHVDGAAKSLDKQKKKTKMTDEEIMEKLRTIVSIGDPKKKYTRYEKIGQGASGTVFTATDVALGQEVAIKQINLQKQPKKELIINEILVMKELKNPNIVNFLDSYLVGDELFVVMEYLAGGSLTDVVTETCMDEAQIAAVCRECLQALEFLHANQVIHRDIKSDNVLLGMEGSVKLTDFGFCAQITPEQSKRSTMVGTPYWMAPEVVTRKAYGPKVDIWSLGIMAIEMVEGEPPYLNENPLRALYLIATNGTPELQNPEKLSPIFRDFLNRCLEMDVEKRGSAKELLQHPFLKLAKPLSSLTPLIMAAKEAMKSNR

[15] = biological target: Serine/threonine-protein kinase PAK 2 (Homo sapiens) (UniProt Q13177); conditions: at 1 µM
[16] = biological target: Serine/threonine-protein kinase PAK 3 (Homo sapiens) (UniProt O75914); conditions: at 0.1 µM
Serine/threonine-protein kinase PAK 3 (Homo sapiens), sequence (O75914 whole entry, looked up): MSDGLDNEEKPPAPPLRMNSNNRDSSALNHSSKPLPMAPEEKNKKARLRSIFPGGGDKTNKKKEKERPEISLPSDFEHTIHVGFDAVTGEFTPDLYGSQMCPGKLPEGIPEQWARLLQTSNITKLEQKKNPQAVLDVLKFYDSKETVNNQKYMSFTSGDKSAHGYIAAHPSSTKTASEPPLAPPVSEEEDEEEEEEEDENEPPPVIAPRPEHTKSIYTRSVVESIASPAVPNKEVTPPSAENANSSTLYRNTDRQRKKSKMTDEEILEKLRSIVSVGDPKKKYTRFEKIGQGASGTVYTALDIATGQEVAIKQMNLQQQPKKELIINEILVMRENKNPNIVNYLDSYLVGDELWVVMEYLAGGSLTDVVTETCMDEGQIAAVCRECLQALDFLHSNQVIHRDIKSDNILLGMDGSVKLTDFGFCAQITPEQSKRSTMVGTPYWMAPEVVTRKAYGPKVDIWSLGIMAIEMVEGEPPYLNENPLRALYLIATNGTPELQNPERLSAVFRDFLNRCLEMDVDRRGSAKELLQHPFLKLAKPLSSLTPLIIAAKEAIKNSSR

[17] = biological target: Serine/threonine-protein kinase PAK 3 (Homo sapiens) (UniProt O75914); conditions: at 1 µM
[18] = biological target: Serine/threonine-protein kinase PAK 5 (Homo sapiens) (UniProt Q9P286); conditions: at 0.1 µM
Serine/threonine-protein kinase PAK 5 (Homo sapiens), sequence (Q9P286 whole entry, looked up): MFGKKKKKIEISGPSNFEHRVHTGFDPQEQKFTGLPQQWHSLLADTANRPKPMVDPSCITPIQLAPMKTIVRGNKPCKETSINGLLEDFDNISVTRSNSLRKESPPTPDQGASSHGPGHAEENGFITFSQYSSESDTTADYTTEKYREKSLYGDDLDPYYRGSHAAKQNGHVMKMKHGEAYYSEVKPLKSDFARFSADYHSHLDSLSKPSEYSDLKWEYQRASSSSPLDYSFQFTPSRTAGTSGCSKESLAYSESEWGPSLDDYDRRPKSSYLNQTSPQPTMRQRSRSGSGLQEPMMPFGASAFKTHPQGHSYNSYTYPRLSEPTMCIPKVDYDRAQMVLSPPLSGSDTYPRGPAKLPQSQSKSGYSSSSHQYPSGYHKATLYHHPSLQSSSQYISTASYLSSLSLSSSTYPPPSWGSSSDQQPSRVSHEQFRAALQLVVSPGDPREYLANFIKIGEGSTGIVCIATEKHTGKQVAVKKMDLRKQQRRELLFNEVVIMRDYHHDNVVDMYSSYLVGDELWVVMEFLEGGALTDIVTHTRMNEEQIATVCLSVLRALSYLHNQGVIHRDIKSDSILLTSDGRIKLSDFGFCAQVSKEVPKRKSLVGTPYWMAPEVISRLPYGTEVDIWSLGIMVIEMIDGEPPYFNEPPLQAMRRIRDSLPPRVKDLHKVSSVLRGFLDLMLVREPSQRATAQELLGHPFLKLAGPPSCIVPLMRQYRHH

[19] = biological target: Serine/threonine-protein kinase PAK 5 (Homo sapiens) (UniProt Q9P286); conditions: at 1 µM
[20] = biological target: Serine/threonine-protein kinase PAK 6 (Homo sapiens) (UniProt Q9NQU5); conditions: at 0.1 µM;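 further: mean PAK6 inhibition reported from the GSK PKIS screen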
Serine/threonine-protein kinase PAK 6 (Homo sapiens), sequence (Q9NQU5 whole entry, looked up): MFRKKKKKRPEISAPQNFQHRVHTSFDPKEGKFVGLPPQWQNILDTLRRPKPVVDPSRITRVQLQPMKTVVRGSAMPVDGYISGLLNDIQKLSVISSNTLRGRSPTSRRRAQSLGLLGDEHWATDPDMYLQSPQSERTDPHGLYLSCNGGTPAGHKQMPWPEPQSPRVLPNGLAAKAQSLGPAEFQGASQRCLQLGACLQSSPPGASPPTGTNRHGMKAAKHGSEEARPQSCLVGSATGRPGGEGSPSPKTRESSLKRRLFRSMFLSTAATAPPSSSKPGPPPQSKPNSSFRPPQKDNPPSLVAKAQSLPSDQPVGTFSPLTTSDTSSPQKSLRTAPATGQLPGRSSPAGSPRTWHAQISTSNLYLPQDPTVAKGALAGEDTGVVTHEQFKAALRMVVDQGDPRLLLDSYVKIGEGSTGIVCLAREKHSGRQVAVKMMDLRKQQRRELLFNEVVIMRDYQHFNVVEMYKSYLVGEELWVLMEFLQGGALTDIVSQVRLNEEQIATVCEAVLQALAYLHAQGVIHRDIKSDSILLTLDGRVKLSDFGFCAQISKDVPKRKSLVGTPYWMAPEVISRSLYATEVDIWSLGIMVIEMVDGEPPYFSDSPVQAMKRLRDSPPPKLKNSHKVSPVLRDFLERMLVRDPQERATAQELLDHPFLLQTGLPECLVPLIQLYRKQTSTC

| SMILES | inhibition [1] [%] | inhibition [2] [%] | inhibition [3] [%] | inhibition [4] [%] | inhibition [5] [%] | inhibition [6] [%] | inhibition [7] [%] | inhibition [8] [%] | inhibition [9] [%] | inhibition [10] [%] | inhibition [11] [%] | inhibition [12] [%] | inhibition [13] [%] | inhibition [14] [%] | inhibition [15] [%] | inhibition [16] [%] | inhibition [17] [%] | inhibition [18] [%] | inhibition [19] [%] | inhibition [20] [%] |
| --- | --- | --- | --- | --- | --- | --- | --- | --- | --- | --- | --- | --- | --- | --- | --- | --- | --- | --- | --- | --- |
| O=S(=O)(CCOCc1ccc(-c2ccc3ncnc(Nc4ccc(OCc5cccc(F)c5)c(Cl)c4)c3c2)o1)c1ccccc1 | 7 | 2.11 | 3.33 | 3.54 | 5.66 | 4.3 | 7.99 | 0.99 | 5.7 | -0.04 | 0.25 | 4.98 | 5.84 | -0.35 | 0.7 | 0.57 | 2.12 | 0.21 | -1.3 |  |
| Oc1cccc(-c2nc(-c3ccccc3)[nH]c2-c2ccncc2)c1 | 11.6 | 5.08 | 4.94 | 5.57 | 8.96 | 5.39 | 8.96 | 5.44 | 7.6 | 0.83 | 4.67 | 6.65 | 6.51 | 2.18 | 1.52 | 3.47 | 3.48 | 11.4 | 15.7 |  |
| O=C1Nc2ccccc2/C1=C/Nc1ccc2[nH]c(=O)[nH]c2c1 | 75.4 | 8.19 | 6.88 | 17.4 | 64.3 | 18.1 | 67.2 | 15.5 | 59.4 | -1.35 | 2.72 | 10.5 | 7.51 | 0.87 | 1.53 | 7.05 | 5.03 | 5.25 | 3.2 | -6.58 |
| NC(=O)c1sc(-n2cnc3ccccc32)cc1OCc1ccccc1Br | 11.3 | 3.81 | 4.35 | 5.6 | 9.1 | 1.82 | 7.07 | 4.03 | 5.83 | -1.18 | -2.12 | 6.29 | 10 | 1.42 | 2.45 | 4.83 | 5.89 | 2.59 | 5.06 |  |
| COc1cc2ncnc(Nc3ccc(C)c(O)c3)c2cc1OC | 21.4 | 6.11 | 5.54 | 9.75 | 18 | 5.24 | 9.47 | 5.84 | 8.26 | -1.09 | -1.08 | 6.98 | 7.41 | 1.81 | 2.35 | 5.88 | 5.36 | 0.51 | 7.08 | -1.14 |
| COC(=O)c1ccc2c(c1)C(=Cc1cc(Br)c(O)c(Br)c1)C(=O)N2 | 84.7 | 3.31 | 5.79 | 26.4 | 75.2 | 3.54 | 19 | 4.78 | 19.5 | 1.49 | 15.1 | 8.19 | 10.1 | 1.7 | 1.99 | 4.21 | 5.43 | 7.06 | 10.8 |  |
| Cc1cc(-c2ccccn2)cc(C)c1/C=C/c1cncc(-c2nn[nH]n2)c1 | 13.5 | 3.04 | 4.93 | 2.69 | 9.19 | 3.88 | 8.04 | 3.7 | 7.75 | -1.78 | 5.19 | 6.38 | 6.81 | 1.95 | 2.95 | 4.9 | 5.22 | 1.64 | 0.08 |  |
| c1ccc(Nc2ncc(-c3ccccc3)o2)cc1 | 25.9 | 5.07 | 4.19 | 6.17 | 19 | 2.36 | 4.87 | 4.89 | 6.36 | -1.38 | 0.04 | 6.49 | 10.6 | 0.76 | 2.87 | 5.16 | 4.34 | 2.74 | 2.9 |  |
| CS(=O)(=O)CCNCc1nc(-c2ccc3ncnc(Nc4ccc(OCc5cccc(C(F)(F)F)c5)cc4)c3c2)cs1 | 3.34 | 1.13 | 0.13 | 2.9 | 4.39 | 3.31 | 6.13 | 4.17 | 6.28 | -0.02 | 1.5 | 1.25 | 3.12 | -0.05 | -0.1 | 2.76 | 5.04 | 2.81 | 1.26 |  |
| NC(=O)c1cccc(Nc2nccc(Nc3cccc(F)c3)n2)c1 | 44.9 | -0.23 | 1.42 | 6.07 | 33.3 | 0.59 | 12.2 | 1.63 | 6.4 | -0.81 | 2.97 | 0.29 | 2.79 | 0.32 | 0.69 | 0.23 | 2.37 | -1.35 | 1.21 |  |
| OCc1ccc(-c2nc(-c3ccccn3)c(-c3ccc4c(c3)OCO4)[nH]2)cc1 | 6.4 | 5.12 | 4.13 | 5.77 | 7.23 | 6.59 | 6.27 | 8.49 | 4.84 | -1.45 | -2.75 | 3.25 | 7.25 | 2.61 | 2.79 | 4.79 | 5.17 | 1.77 | 0.71 | 3.79 |
| CCOc1nccc2c1nc(-c1nonc1N)n2CC | 14.3 | 3.44 | 3.14 | 5.33 | 13.8 | 12.1 | 22.7 | 11.4 | 21.8 | 0.4 | -0.82 | 5.11 | 2.07 | 0.86 | 1.74 | 3.24 | 4.4 | 7.54 | 6.11 | 5.85 |
| CN(C)C(=O)O[C@H]1CN[C@H](C#Cc2cc3ncnc(Nc4ccc(OCc5cccc(F)c5)c(Cl)c4)c3s2)C1 | 4.23 | 1.29 | 2.35 | 3.51 | 3.5 | 2.1 | 4.55 | 2.81 | 3 | -0.23 | -0.62 | 4.28 | 2.22 | 1.72 | -0.31 | 2.53 | 4.3 | 4.8 | 1.82 | 9.3 |
